Bioassay records: PubChem, several laboratories
In the library only some 2.8% were active in any assay of this set; here they are far more common.
Shn3 inh set2 – reduces Shn3 3'UTR luciferase signal in osteoblasts; AID 588674; 0.52% of 360,000 active; inhibition, % at 12.5 µM; Clone20 osteoblast Shn3 3'UTR firefly luciferase, 24 h;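 active = mean inhibition of at least 75% with every replicate also reaching 75%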;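 also: 0% = median of neutral control wells and 100% = pilot-screen positive control compound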
CF NFkB block – blocks PAF-induced NF-kB reporter in cystic fibrosis cells; KKLEB NF-kB-GFP reporter, GFP fluorescence overnight; inhibition, % at 5 µM; 0.86% of 360,000 active;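 active = at least 50% inhibition at 5 µM, scaled per plate between neutral and stimulator controls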;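 also: PAF is a Pseudomonas aeruginosa culture filtrate used as stimulus; plate controls were PAF-stimulated DMSO wells for no effect and unstimulated DMSO wells for full effect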
KKLEB cytotox – CF airway cell cytotoxicity counter-screen. KKLEB CF airway cells viability, ATPlite luminescence, overnight; hits give low values; cells stimulated with P. aeruginosa culture filtrate. activity change (cytotoxicity), % at 5 µM. 0.36% of 360,000 active;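 active = corrected activity change at or below -50% at 5 µM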
HIF-2a block – inhibitors of HIF-2a | 0.72% of 360,000 active | AID 624352 | inhibition, % at 18.8 µM | 786-0 RCC cells HIF-2a reporter, luciferase luminescence, overnight;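 active = inhibition of the luminescence signal of 40% or more relative to plate controls, in a single-dose primary screen at 18.75 µM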
Peg3 prom inh-1 – inhibitors of Peg3 promoter. inhibition, % at 20 µM. HeLa PEG-Prom luciferase reporter, luminescence, overnight. 1.7% of 360,000 active;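 active = inhibition of at least 50% at 20 µM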
TRPM1 prom inh – reduces MITF-dependent TRPM1 promoter luciferase signal | 0.83% of 330,000 active | inhibition, % at 12.5 µM | SK-MEL-5 TRPM1 promoter luciferase, 24 h;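 active = mean inhibition across replicates of 60% or more, whatever share of single replicates reaches that level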
Peg3 prom inh-2 – Peg3 promoter inhibition confirmation; shares compounds with Peg3 prom inh-1; HeLa PEG-Prom luciferase reporter, luminescence, overnight; AID 602417; inhibition, % at 20 µM; 84% of 1,300 active;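 active = at 20 µM dose, 40% or more inhibition averaged across four replicates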
Numbers without * were called inactive; ? = inconclusive; . = no result given.

SMILES	Shn3 inh set2	CF NFkB block	KKLEB cytotox	HIF-2a block	Peg3 prom inh-1	TRPM1 prom inh	Peg3 prom inh-2
COc1ccc(/C=N/Nc2nncc3ccccc23)cc1	12	-44	-40	25	56*	5	46*
COc1cc(SC)ccc1C(=O)Nc1ncc(C)s1	41	-10	-53*	49*	77*	65*	61*
Cc1ccc(/C=C2\SC(=S)N(CCCC(=O)NNC(=O)c3ccccc3O)C2=O)cc1	87*	2	-6	91*	80*	.	82*
CSc1ccc(S(=O)(=O)N2CCC(C(=O)NCC3CCCO3)CC2)cc1 (stereo not drawn)	-2	-2	-1	10	-10	-5	.
COC(=O)C1=C(C)N(Cc2ccccc2)C(=NCCc2c[nH]c3ccccc23)N[C@H]1c1cccc(C(F)(F)F)c1	20	28	-29	-12	99*	28	98*
OCCC1CN(Cc2cc3c(cc2Cl)OCO3)CCN1Cc1ccccc1 (stereo not drawn)	-12	7	-9	16	5	-8	.
Cc1cc(C=C2C(=O)c3ccccc3C2=O)c(C)n1-c1ccccc1	21	-24	-10	56*	69*	72*	65*
N/C(=N\OC(=O)c1ccccc1)c1ccccn1	23	-3	0	-44	95*	56	8
Cc1ccc(/C=C2\SC(=S)N(CCCC(=O)NC3CCCC3)C2=O)cc1	34	14	8	74*	54*	76*	49*
O=C(Oc1ccc2ccccc2c1)c1ccco1	-6	18	-3	12	-11	0	.
COc1cccc(CC(=O)n2nc(N)c3cc4ccc(OC)cc4nc32)c1	3	-36	-2	-40	40	-31	.
CCn1c(=O)n(CC)c2cc(N3CCCC3)c(NC(=O)c3cc(Cl)ccc3OC)cc21	-3	21	-2	25	39	6	.
COc1ccc(CC(=O)N2CCN(c3ccccc3OC)CC2)cc1OC	4	-9	3	1	15	-4	.
CCOc1cc(/C=N/NC(N)=O)cc(Br)c1OCc1ccccc1F	14	-34	3	27	14	-5	.
COc1cc(NC(=O)c2cccs2)c(C(=O)OCC(=O)c2cc(C)n(-c3ccccc3)c2C)cc1OC	9	15	-11	23	59*	64*	83*
COc1cc(C(=O)Nc2nc(OC)c(-c3ccccc3)c(OC)n2)cc(OC)c1OC	25	6	-14	-12	50*	15	43*
CC(C)c1ccc(NC(=O)c2ccc(-c3ccnn3C)c3ccoc23)cc1	20	-4	2	-135	-126	.	.
CCOc1ccc(/C=C2\SC(=S)N(CCC(=O)Nc3ccccc3C(=O)O)C2=O)cc1	4	10	7	-14	-74	-3	.
CC(C)Cn1c(=O)c2ccccc2n2c(CCC(=O)NCC3CCCO3)nnc12 (stereo not drawn)	-7	3	-1	13	14	-9	.
COc1ccc(C(=O)Nc2nnc(-c3ccco3)s2)cc1	37	23	-27	-43	63*	34	-39
CCC(C)(C)NC(=O)C1CCN(c2nc(OC)nc(OC)n2)CC1	-22	-10	18	15	5	-2	.
Cc1ccc(-c2nc(C(Cl)Cl)c3ccccc3n2)cc1	55	16	-25	-86	111*	17	99*
Cc1cc(N)ccc1-n1nc2ccccc2n1	-21	-8	7	5	-53	2	.
CC(C)(C)c1ccc(C(=O)N2CCNCC2)cc1	9	1	-10	-2	-3	-4	.
O=C(O)COc1ccccc1/C=C1\C(=O)Nc2ccc(Br)cc21	-35	17	-9	19	1	19	.
SMILES	Shn3 inh set2	CF NFkB block	KKLEB cytotox	HIF-2a block	Peg3 prom inh-1	TRPM1 prom inh	Peg3 prom inh-2
COC1OCC(O)C(NC(=O)N(C)N=O)C1O (stereo not drawn)	3	-16	-4	3	6	.	.
Cc1ccc2oc(/N=C(\N)NC(=O)C(C)(C)C)nc2c1	.	-20	-61*	81*	82*	72*	85*
OC[C@@H]1CN(Cc2ccc3c(c2)OCO3)C[C@H](n2cnc3c(N4CCN(c5ccccc5)CC4)ncnc32)O1	5	16	5	1	12	.	.
COc1cc2nc(SCC(=O)NCc3ccco3)n(Cc3ccc(Cl)cc3)c(=O)c2cc1OC	36	42	5	20	51*	62*	12
Cc1ccc(NC(=O)CN(C)C(=O)CSc2nccn2C)cc1	3	-12	-7	13	3	5	.
OCCN1CCN(C2CCC(c3ccc(F)cc3)c3ccc(F)cc32)CC1 (stereo not drawn)	.	45	-35	-18	56*	13	73*
O=C(NCC1CCCO1)C(c1ccncc1)N(Cc1cccs1)C(=O)Cn1nnc(-c2ccc(F)cc2)n1 (stereo not drawn)	-31	12	1	8	18	9	.
c1ccc(CNc2cccnc2)cc1	-7	6	4	-3	-4	.	.
COc1ccc2c(c1)C1(Nc3ccccc3-c3nc4ccccc4n31)C(=O)N2 (stereo not drawn)	12	0	1	8	6	5	.
OC(c1ccccc1)c1nc(-c2ccc(Cl)cc2)cs1 (stereo not drawn)	-70	-62	13	-223	-205	.	.
CCc1ccc(NC(=O)CSc2nc3ccccc3c(=O)n2CCCN2CCC(C)CC2)cc1	26	14	-14	-6	93*	-12	95*
CCCCCCSc1cc(-c2nc3ccc(C)cn3c2NCCCC)ccc1OC	61	38	-10	-36	79*	0	93*
COc1ccc(C)cc1Nc1n[n+](-c2ccccc2)c(-c2ccc(N(C)C)cc2)s1	47	23	4	-32	62*	33	50*
O=c1cc(-c2ccc(O)cc2)oc2ccc3ccccc3c12	?	-262	-61*	72*	67*	83*	75*
CCN(CC)c1ccc2nc3ccc(N)cc3[n+](-c3ccccc3)c2c1	90*	-18	-8	1	89*	93*	72*
Cc1cc(=O)c(C(=O)Nc2cccc(C(=O)NC3CC3)c2)nn1-c1ccccc1	-19	-15	9	8	0	.	.
Cc1ccc(S(=O)(=O)Nc2ccc(Br)cc2C(NCC(=O)O)c2ccccc2)cc1 (stereo not drawn)	3	24	8	20	10	16	.
O=S(=O)(CC(CN1CCCCC1)N1CCCCC1)c1ccccc1 (stereo not drawn)	-15	50	-16	-11	67*	47	88*
